According to PubChem BioAssay AID2561 (National Center for Advancing Translational Sciences (NCATS), 2010):
Inconclusive results are not listed. Unmarked numbers belong to inactive results. Activity calls are given as the source filed them. Calls come from the whole dose curve; as a rule, active = well fitted inhibition curve with a large enough effect; inconclusive = small, poorly fitted or top-dose-only effect, or effect the other way; inactive = flat fitted curve, though single readings scatter.

What follows are molecules tested against Pyruvate kinase (Leishmania mexicana) (UniProt Q27686) (assay: Confirmation Assay for Inhibitors of Leishmania Mexicana Pyruvate Kinase (LmPK): for Probe SAR). Conditions: purified LmPK, ATP generation, Kinase-Glo luminescence; series mostly up to 57.5 µM; activity change, negative = inhibition: at the top concentration.
Description: NIH Chemical Genomics Center [NCGC] Malcolm Walkinshaw, Hugh Morgan, Linda Gilmore University of Edinburgh, UK MLPCN Grant: 1 R03 MH085697-01 NCGC Assay Overview: Pyruvate kinase (L. Mexicana) (LmPK) enzyme was supplied as a highly purified (>95% pure) sulphate-free preparation from University of Edinburgh, UK and assayed for its ability to generate ATP from ADP using phosphoenolpyruvate (PEP) as a substrate. ATP generation was detected in a coupled reaction by luciferase-mediated luminescence, an ATP-dependent process. Pyruvate kinase substrates, PEP and ADP, were present in the assay at Km and approximately 10-fold below Km respectively. The enzyme was assayed at an intermediate level of activity to screen for both inhibitors and activators.
NCGC Assay Protocol Summary: Three uL of enzyme mix (kept on ice) in assay buffer (50 mM Imidazole pH7.2, 50 mM KCl, 7 mM MgCl2, 0.01% Tween 20, 0.05% BSA) containing PEP (0.5 mM final concentration) and LmPK (0.1 nM final concentration) was dispensed into white solid bottom 1,536 well microtiter plates. 23 nL of compound were delivered by a pin tool and 1 uL of ADP mix in assay buffer (r.t; 0.1 mM final ADP concentration) was added. Plates were incubated at room temperature for 1 hour. Two uL of detection mix (Kinase-Glo, Promega; at 4 degree Celsius protected from light) was added and luminescence read by a ViewLux (Perkin Elmer) at 1 second exposure/plate. Data were normalized to the uninhibited and AC100 inhibition (no enzyme). To monitor activation, the first column contained a five-fold concentration of LmPK (0.5 nM).
Potency is the fitted concentration of half-maximal effect.
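Throughout, for activity change, negative = inhibition: plate controls were uninhibited enzyme for no effect and no enzyme wells for full effect.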

Pyruvate kinase (Leishmania mexicana), sequence (Q27686 whole entry, looked up): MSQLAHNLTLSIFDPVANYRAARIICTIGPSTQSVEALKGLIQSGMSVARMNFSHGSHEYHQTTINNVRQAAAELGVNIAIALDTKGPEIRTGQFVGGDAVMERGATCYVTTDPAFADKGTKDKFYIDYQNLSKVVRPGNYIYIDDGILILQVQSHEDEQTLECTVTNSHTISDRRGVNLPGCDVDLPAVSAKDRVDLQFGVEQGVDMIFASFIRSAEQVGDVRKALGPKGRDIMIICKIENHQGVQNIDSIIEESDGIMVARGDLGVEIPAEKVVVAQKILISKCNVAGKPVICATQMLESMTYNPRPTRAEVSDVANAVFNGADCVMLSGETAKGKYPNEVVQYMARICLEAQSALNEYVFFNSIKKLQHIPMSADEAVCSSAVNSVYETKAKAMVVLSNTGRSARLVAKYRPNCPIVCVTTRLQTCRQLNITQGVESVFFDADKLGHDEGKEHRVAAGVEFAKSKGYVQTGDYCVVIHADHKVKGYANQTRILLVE

Compound | activity change, negative = inhibition [%] | Potency
O=C1c2ccccc2C(=O)N1c1cccnc1 | 15.6 | –
O=S1(=O)N=C(Oc2ccccc2Br)c2ccccc21 | – | 5.8 µM (active)
O=S1(=O)N=C(Oc2ccccc2C(F)(F)F)c2ccccc21 | – | 6.51 µM (active)
Cc1ccc2nc(-c3ccc(C)o3)c(NC3CCCC3)n2c1 | 2.25 | –
O=S1(=O)N=C(Oc2ccc3ccccc3c2)c2ccccc21 | – | 4.11 µM (active)
Cc1ccc(NS(=O)(=O)c2ccc3c(c2)CC(=O)N3C)cc1C | -0.237 | –
O=C1c2ccccc2C(=O)N1Cc1ccccn1 | -7.55 | –
O=C1NS(=O)(=O)C(c2ccccc2)C1c1ccccc1 (stereo not given) | 0.126 | –
Cc1cc(C)c2[nH]c(C3C(=O)c4ccccc4C3=O)cc(=O)c2c1 | -9.19 | –
COc1cccc(N2C(=O)c3ccccc3C2=O)c1 | 8.16 | –
O=S1(=O)N=C(Sc2cc(C(F)(F)F)cc(C(F)(F)F)c2)c2ccccc21 | – | 2.91 µM (active)
Cc1ccn2c(NC3CCCCC3)c(-c3ccc(C)o3)nc2c1 | 0 | –
CC(=O)Nc1cccc(OC2=NS(=O)(=O)c3ccccc32)c1 | – | 2.06 µM (active)
Cc1cccc(NS(=O)(=O)c2ccc3c(c2)CCC(=O)N3)c1 | -10.1 | –
CN=c1nc(-c2ccccc2)n(-c2ccccc2)s1 | 11.1 | –
COc1ccc(N2C(=O)c3ccccc3S2(=O)=O)cc1 | 6.47 | –
COc1ccc(NS(=O)(=O)c2ccccc2)cc1NS(=O)(=O)c1ccccc1 | 31.7 | –
COc1ccc(N2C(=O)c3ccccc3C2=O)cc1 | 4.39 | –
O=C1CCc2cc(S(=O)(=O)Nc3cccc(-c4ccccc4)c3)ccc2N1 | 15 | –
O=[S+]1([O-])N=C(Oc2cccnc2)c2ccccc21 | 4.41 | –

Compound | activity change, negative = inhibition [%] | Potency
COc1ccc(Nc2c(-c3ccc(C)o3)nc3ccccn23)cc1 | 22.7 | –
O=S1(=O)N=C(Oc2cccc(C(F)(F)F)c2)c2ccccc21 | – | 4.61 µM (active)
Cn1c2cc(S(C)=O)sc2c2cnn(Cc3cccc(N)c3)c(=O)c21 (stereo not given) | 4.83 | –
CCOc1ccc2c(c1)C(=O)C(c1cc(=O)c3ccccc3[nH]1)C2=O (stereo not given) | -12.2 | –
Cc1ccc(Nc2c(-c3ccc(C)o3)nc3ccccn23)cc1 | 16.8 | –
O=C(O)c1ccccc1OC1=NS(=O)(=O)c2ccccc21 | – | 1.63 µM (active)
Cc1cc(C)n2c(Nc3ccccc3)c(-c3ccc(C)o3)nc2n1 | 1.14 | –
Cc1ccc(NS(=O)(=O)c2ccc3c(c2)n(C)c(=O)n3C)cc1C | 3.57 | –
Cc1ccc(NS(=O)(=O)c2ccc3c(ccn3C)c2)cc1C | -11 | –
O=S1(=O)N=C(Oc2ccccc2)c2ccccc21 | – | 8.01 µM (active)
Cc1ccc(NS(=O)(=O)c2cc3c(cc2-c2ccsc2)NC(=O)CO3)cc1C | 1.92 | –
Cc1ccc(NS(=O)(=O)c2ccc3c(c2)CCC(=O)N3)cc1C | -0.583 | –
O=S1(=O)N=C(Oc2cccc3ccccc23)c2ccccc21 | – | 4.11 µM (active)
Nc1ccccc1OC1=NS(=O)(=O)c2ccccc21 | 1.06 | –
O=C1c2ccccc2C(=O)N1c1ccc(O)cc1 | 10.1 | –
O=C1c2ccccc2C(=O)N1c1ccccn1 | 23.6 | –
Cc1ccc(NS(=O)(=O)c2cc3c(cc2-c2ccco2)NC(=O)CO3)cc1C | 9.07 | –
O=C1CCc2cc(S(=O)(=O)Nc3ccc(-c4ccccc4)cc3)ccc2N1 | -3.23 | –
Cc1ccc(-c2nc3ccccn3c2Nc2ccccc2C)o1 | 6.67 | –
O=C1c2ccccc2C(=O)N1c1cnc2ccccc2c1 | 9.24 | –
